# Measured values taken from PubChem BioAssay (Tox21).
# Several values for one entry are separate records, joined by “and”; a condition that tells them apart may be missing. Identical values can stand only once. Results filed as inconclusive are left out. Entries that show only a call come without a potency. Where a structure was tested more than once in an assay, its records may differ in their call. Activity calls are given as the source filed them. The call rests on the fitted dose curve.
# Test: qHTS assay to identify small molecule antagonists of the estrogen receptor alpha (ER-alpha) signaling pathway using the BG1 cell line (AID 743080);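 further: BG1 cells stimulated with 17beta-estradiol alongside compound; nearly all actives have a fitted effect of over 25% in size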
# Settings: BG1Luc4E2 ERE-luciferase antagonist mode, luminescence; series mostly up to 70.3 µM
# Excerpt: National Center for Advancing Translational Sciences [NCATS]
# NIH Chemical Genomics Center [NCGC]
# U.S. Environmental Protection Agency [EPA]
# National Institutes of Environmental Health Sciences [NIEHS]
# National Toxicology Program [NTP]
# U.S. Food and Drug Administration [FDA]
# Estrogen receptor (ER), a nuclear hormone receptor, plays an important role in development, metabolic homeostasis and reproduction. Endocrine disrupting chemicals (EDCs) and their interactions with steroid hormone receptors like ER causes disruption of normal endocrine function. Therefore, it is important to understand the effect of environmental chemicals on the ER signaling pathway. To identify ER antagonists, BG1-Luc-4E2 cell line (provided by Dr. Michael Denison from University of California) has been used to screen the Tox21 10K compound library. BG1Luc4E2 cell line endogenously expresses full-length ER-alpha and is stably transfected with a plasmid containing four estrogen responsive elements (ERE) upstream of a luciferase reporter gene.
# Tox21 Assay Protocol Summary:
# BG1-Luc-4E2 cells were cultured in phenol red free assay medium containing 10% charcoal stripped FBS for 5 days before the assay was performed. The cells were dispensed at 4,000 cells/4 uL of assay medium per well into white wall/solid-bottom 1536-well plates using a Multidrop Combi (ThermoFisher Scientific, Waltham, MA) dispenser. The assay plates were incubated at a 37C and 5% CO2 for 24 h, and then 23 nL of compounds dissolved in DMSO, positive controls or DMSO only was transferred to the assay plate using a Pintool station (Kalypsys, San Diego, CA), followed by addition of 1 uL of 17beta-estradiol in assay medium using a Flying Reagent Dispenser (Aurora Discovery, San Diego, CA). After the plates were incubated at 37 C and 5% CO2 for 21.5 h, 1 uL of CellTiter-Fluor reagent (Promega, Madison, WI) of measuring cytotoxicity was added using Flying Reagent Dispenser (FRD) to each well. The assay plates were incubated at 37 C and 5% CO2 for additional 30 min and the fluorescence intensity was quantified by a ViewLux plate reader (PerkinElmer, Shelton, CT). For measuring luciferase reporter gene activity, 4 uL of ONE-Glo reagent (Promega) was added to each plate using an FRD and luminescence was quantified by a ViewLux plate reader after 30 min incubation at room temperature.
# Potency means the concentration at half of the fitted maximal effect.
row,SMILES,Potency
1,Cc1cc(C2(c3cc(C)c(O)cc3C)OS(=O)(=O)c3ccccc32)c(C)cc1O,inactive
2,Clc1ccc2c(c1)C(N1CCNCC1)=Nc1ccccc1O2,11.9 µM (active)
3,COc1nc(C)nc(Cl)c1NC1=NCCN1,inactive
4,COc1ccc(Cc2cnc(N)nc2N)cc1OC,inactive
5,CC(C)(C)c1cc(C(C)(C)C)c(O)c(C(C)(C)C)c1,inactive
6,Oc1c(Cl)cc(Cl)cc1Sc1cc(Cl)cc(Cl)c1O,26.6 µM (active) and 48.6 µM (active)
7,BrC1CCC(Br)C(Br)CCC(Br)C(Br)CCC1Br (stereo not given),inactive
8,Cc1ccc(-c2cc(C(F)(F)F)nn2-c2ccc(S(N)(=O)=O)cc2)cc1,inactive
9,Cc1scc2c1N(C(=O)CN1CCN(C)CC1)c1ccccc1NC2=O,inactive
10,O=C(O[C@@H]1Cc2c(O)cc(O)cc2O[C@@H]1c1cc(O)c(O)c(O)c1)c1cc(O)c(O)c(O)c1,inactive
11,CC1COC(=O)O1 (stereo not given),inactive
12,CC[C@]1(O)C[C@@H]2CN(CCc3c([nH]c4ccccc34)[C@@](C(=O)OC)(c3cc4c(cc3OC)N(C)[C@H]3[C@@](O)(C(=O)OC)[C@H](OC(C)=O)[C@]5(CC)C=CCN6CC[C@]43[C@@H]65)C2)C1,3.35 µM (active)
13,CC(=O)CC(=O)Nc1ccc2[nH]c(=O)[nH]c2c1,inactive
14,CC(C)(C)c1ccc(O)c(C(C)(C)C)c1,48.6 µM (active)
15,O=C1NCC2(CCN(CCc3ccccc3)CC2)O1,inactive
16,CC(C)CCCCCCc1ccc(O)cc1,inactive and 43.3 µM (active)
17,CCCCCCCCCCCCCCCCCl,inactive
18,CC(=O)C1=C(C)[C@@H]2C[C@@]3(C1)[C@H](C)CC[C@H]3C2(C)C,inactive
19,O=C1OC2(c3ccc(O)cc3Oc3cc(O)ccc32)c2ccccc21,inactive
20,c1ccc2cc3c(ccc4ccccc43)cc2c1,inactive

row,SMILES,Potency
1,C=CS(=O)(=O)O,inactive
2,COC(=O)/C=C/c1ccccc1,inactive
3,O=C(O)c1cc(Cl)cc(Cl)c1,inactive
4,C=CC(=O)OCCCCCCCC,inactive
5,CCn1cc(C(=O)O)c(=O)c2cc(F)c(N3CCNC(C)C3)c(F)c21 (stereo not given),inactive
6,NCCCCCC(=O)O,inactive
7,C1COC(NC(C2CC2)C2CC2)=N1,inactive
8,Nc1ccc(O)cc1,inactive
9,COC(=O)c1cccc(C(=O)OC)c1,inactive
10,c1ccc2c(c1)-c1cccc3c1c-2cc1ccccc13,inactive
11,CCCOC(=O)c1cc(O)c(O)c(O)c1,inactive
12,CCOc1ccc2c(c1)C(C)=CC(C)(C)N2,inactive
13,NC(N)=Nc1nc(CSCC/C(N)=N/S(N)(=O)=O)cs1,inactive
14,CCC(C)(Oc1ccc(C2(c3ccc(OC(C)(CC)C(=O)O)cc3)CCCCC2)cc1)C(=O)O (stereo not given),inactive
15,CC(=O)OCCOCCOCCOC(C)=O,inactive
16,O=C(Oc1ccccc1)c1ccccc1O,inactive
17,OCC(CO)N[C@H]1C[C@](O)(CO)[C@@H](O)[C@H](O)[C@H]1O,inactive
18,CCc1ccc(C(c2ccc(CC)cc2)C(Cl)Cl)cc1,inactive
19,O=C(O)CP(=O)(O)O,inactive
20,Oc1ccc(Cl)cc1Cc1cc(Cl)ccc1O,33.5 µM (active)
